This is a sample that favours compounds with a hit; in the whole collection about 12% have one here.
G9a block = G9a (human) methyltransferase inhibition | 350,000 tested, 8.8% active | AID 504332 | Potency, µM (doses to about 102 µM), usual class: inhibitors | G9a H3K9 monomethylation, AlphaScreen, 2 h; further: nearly all actives have a fitted effect of over 75% in size
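Using a bead-based AlphaScreen, monomethylated H3K9 product from 2 h room-temperature reactions (G9a 20 nM, peptide 500 nM, SAM 20 uM) was detected with 0.5 ug/mL rabbit anti-H3K9me1 antibody.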
BAZ2B block = inhibitors of human BAZ2B bromodomain; AlphaScreen BAZ2B-H3K14Ac peptide displacement; 360,000 tested, 4.4% active; Potency, µM (top dose mostly 114 µM), most hits filed as inhibitors; AID 504333; further: nearly all actives have a fitted effect of over 60% in size
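AlphaScreen displacement: compounds (up to 110uM) incubated 30 min at room temperature with a preformed 50 nM BAZ2B/50 nM biotinylated H3K14Ac peptide complex in PBS pH 7.4 with Tween-20. Donor and acceptor beads at 10 ug/mL final added, 20 min light-protected before reading.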
JMJD2A Tudor = JMJD2A Tudor domain (human) inhibition | Potency, µM (titrated, usually from 114 µM), hits mostly inhibitors | AlphaScreen JMJD2A-Tudor / H3K4me3 peptide binding | 390,000 tested, 4.4% active; further: nearly all actives have a fitted effect of over 50% in size
HP1b chromo inh = inhibitors of HP1-beta chromodomain binding to methylated histone tails | 390,000 tested, 0.56% active | Potency, µM (top dose mostly 114 µM), most hits filed as inhibitors | AlphaScreen HP1-beta / biotin-H3K9me3 peptide binding | AID 540317; further: nearly all actives have a fitted effect of over 70% in size
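Compound inhibition of the preformed complex between 50 nM HP1-beta and 50 nM biotinylated H3K9me3 peptide was read by AlphaScreen. Buffer was PBS pH 7.4 with 0.01% Tween-20. Incubations ran 30 min at room temperature, with 10 ug/mL donor/acceptor beads.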
Sfp inh = blocks B. subtilis Sfp PPTase activity; 310,000 tested, 3.5% active; Biochemical Sfp PPTase activity, qHTS; AID 1490; Potency, µM, usual class: inhibitors;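 further: the enzyme is Sfp with the accession as filed and its product quenches rhodamine fluorescence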
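Step 1, compound plus 15 nM Sfp-PPTase, 15 min, room temperature. Step 2, add rhodamine-CoA (5 uM) and BHQ-2-YbbR (12.5 uM). Step 3, read 525/598 nm fluorescence at 0 and 30 min.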
Large screens that a line does not name were inactive; ! = repeats disagree. The call rests on the fitted dose curve; in most records, active means well fitted curve in the direction sought with a large enough effect; inconclusive means small, poorly fitted or top-dose-only effect, or another doubt; inactive means no such curve, though single readings can be large; an effect the other way counts as inactive or inconclusive.

COc1cccc(NC(=O)COC(=O)c2ccccc2SCC(=O)N2CCCC2)c1	none (no result: Sfp inh)
COc1ccccc1NC(=O)C(C)OC(=O)C(C)SCC(=O)Nc1ccc(C)cc1 (configuration not stated)	G9a block 35µM (no result: Sfp inh)
CCc1nnc(NC(=O)C2CC(=O)N(C3CCCC3)C2)s1 (configuration not stated)	G9a block inconclusive
C=CCn1c(C)cc(C2=NNC(=Nc3ccc(C)cc3)SC2)c1C	Sfp inh 79.4µM
O=C(CCl)Nc1sccc1C(=O)c1ccccc1	none (no result: G9a block, BAZ2B block, Sfp inh)
O=C(O)C1CCCNC1 (configuration not stated)	none
CCN(CC)C(=O)c1sc2c(c1C)c(=O)n(-c1ccc(OC)cc1OC)c(=O)n2CC(=O)c1ccc(Cl)cc1	none (no result: Sfp inh)
COc1ccc(N(C(=O)c2ccncc2)S(=O)(=O)c2cccc([N+](=O)[O-])c2)cc1	G9a block 79µM, JMJD2A Tudor inconclusive
COc1cccc(NC(=O)CN(C)C(C)C(=O)NC(C)c2ccc(Cl)cc2Cl)c1 (configuration not stated)	G9a block 28.2µM (no result: Sfp inh)
Cc1c(CN(C)C)c2c(n1Cc1ccccc1)C(=O)c1ccccc1-2	G9a block inconclusive, BAZ2B block 50µM, JMJD2A Tudor 50µM, HP1b chromo inh inconclusive
Cc1ccc(S(=O)(=O)N2CCCc3cc(NS(=O)(=O)c4ccccc4)ccc32)cc1	none (no result: Sfp inh)
O=C(c1csnn1)N1CCC[C@@]2(CCN(Cc3cc(C(F)(F)F)cc(C(F)(F)F)c3)C2)C1	none (no result: BAZ2B block, JMJD2A Tudor, HP1b chromo inh)
CNC(=O)c1c(NC(=O)c2nc(SCc3ccc(C)cc3)ncc2Cl)sc2c1CCCC2	none (no result: Sfp inh)
CC1CCCCN1C(=O)COc1ccc(S(=O)(=O)N2CCCC2)cc1[N+](=O)[O-] (configuration not stated)	none (no result: Sfp inh)
COC(=O)c1c(C)oc2c1cc(NS(=O)(=O)c1ccc(C(=O)O)cc1)c1ccccc12	G9a block 35µM, BAZ2B block inconclusive
O=C(CN1C(=O)C2C3C=CC(C3)C2C1=O)Nc1ccc(F)cc1 (configuration not stated)	none
CC(C)(C)C1CCC(C(=O)OCC(=O)Nc2ccc3[nH]c(=O)[nH]c3c2)CC1 (configuration not stated)	G9a block 45µM
CCOC(=O)CCCCC(=O)c1[nH]c(=O)[nH]c1CSc1nc2ccccc2[nH]1	G9a block 1.58µM, BAZ2B block inconclusive, JMJD2A Tudor 79.4µM
O=C(c1ccccc1)c1nc2c(n1O)CCCCC2	G9a block 56.2µM, BAZ2B block 79.4µM
COc1ccccc1OCCCCN1CCN(C(c2ccccc2)c2ccccc2)CC1	BAZ2B block inconclusive, JMJD2A Tudor inconclusive, HP1b chromo inh inconclusive
CCCN(CCC)S(=O)(=O)c1cc(Br)cc2c1N(C(=O)CC)CC2	G9a block 50µM
CCOCCCn1c(=O)c2ccccc2n2c(=S)[nH]nc12	G9a block 10µM, JMJD2A Tudor 3.98µM
CC(C)CC1(C2CCCC2)NC(=O)NC1=O (configuration not stated)	none (no result: G9a block, BAZ2B block, Sfp inh)
COc1ccc(/C=C(\NC(=O)c2ccc(C)cc2)C(=O)NCCCn2ccnc2)cc1	BAZ2B block 50µM
CCCN1C(=O)/C(=C/c2ccc(C)o2)NC1=S	G9a block 7.9µM, BAZ2B block inconclusive, Sfp inh 20µM (no result: JMJD2A Tudor, HP1b chromo inh)
Cc1cccc(N2CCN(c3ncnc4c3nc3n4CCCCC3)CC2)c1C	none (no result: Sfp inh)
COc1cccc(N=Nc2c(N)[nH][nH]c2=O)c1	G9a block 4.5µM
N[C@H](COP(=O)(O)O)C(=O)O	none (no result: BAZ2B block, JMJD2A Tudor, HP1b chromo inh)
O=C(NN=C1C2CC3CC(C2)CC1C3)c1ccccc1O	none
Cc1cc2c(cc(C(=O)N3CCC(C(=O)N4CCCC4)CC3)n2Cc2c(F)cccc2Cl)o1	G9a block 50µM, BAZ2B block inconclusive, JMJD2A Tudor 56µM, Sfp inh 50µM
O=C1/C(=C\c2cccnc2)Sc2ccccc21	JMJD2A Tudor 79µM
CC(C)CCN1CCC(CN2CCNC(=O)C2=O)CC1	JMJD2A Tudor 89µM (no result: G9a block, BAZ2B block, Sfp inh)
Cc1csc(N/N=C/c2ccc(O)c([N+](=O)[O-])c2)n1	G9a block 14µM, BAZ2B block 4.5µM, JMJD2A Tudor 45µM, HP1b chromo inh inconclusive, Sfp inh 32µM
COc1ccc(CC(=O)Nc2ccc(OC)c(NC(=O)c3ccco3)c2)cc1	G9a block 50µM
O=C(CCCC(=O)NN=Cc1ccc(Cl)cc1Cl)NN=Cc1ccc(Cl)cc1Cl	none (no result: G9a block, BAZ2B block, Sfp inh)
CC(=O)Nc1cccc(Nc2nc(-c3ccccc3)nc3ccccc23)c1	none
CCN1C(c2ccc(F)cc2)=CS/C1=C(\C#N)c1nnc2n1-c1ccccc1SC2	G9a block 31.6µM, BAZ2B block inconclusive, JMJD2A Tudor inconclusive
C1CCN2C[C@H]3C[C@H](CN4CCCCC34)C2C1 (some centres not stated)	none (no result: BAZ2B block, JMJD2A Tudor, HP1b chromo inh)
COc1ccccc1-c1cc(=O)c2c(O)ccc([N+](=O)[O-])c2o1	none
COCn1c2ccccc2c2nnc(C(=O)O)nc21	none (no result: G9a block, BAZ2B block, JMJD2A Tudor, HP1b chromo inh)
CCc1cc(=O)oc2c(CN3CCN(C)CC3)c(O)ccc12	none
CC(NC(=O)COc1cccc(Br)c1)C(=O)O (configuration not stated)	G9a block 50µM
CC(C)(C)c1ccc(C(=O)Nc2nnc(C3=COCCO3)o2)cc1	BAZ2B block inconclusive
CCC(C)Nc1nc(N)c([N+](=O)[O-])c(Nc2ccccc2OC)n1 (configuration not stated)	G9a block 45µM, BAZ2B block inconclusive, JMJD2A Tudor inconclusive, HP1b chromo inh inconclusive
COc1ccccc1NS(=O)(=O)c1cc(NC(=O)c2cccnc2)ccc1N1CCCCC1	JMJD2A Tudor inconclusive (no result: G9a block, BAZ2B block, Sfp inh)
CCN1C(=O)C(Cc2nc3ccccc3c(=O)n2-c2ccc(OC)cc2)c2ccccc21 (configuration not stated)	none (no result: Sfp inh)
CCN(CC)C1CCN(Cc2c(C(=O)N3CCCCCCC3)nc3ccc(Cl)cn23)C1 (configuration not stated)	none
CC(OC(=O)CCOc1ccccc1)C(=O)Nc1ccc(Cl)cn1 (configuration not stated)	none (no result: G9a block)
CCc1nnc(NC(=O)c2ccc(S(=O)(=O)N(CC(C)C)CC(C)C)cc2)o1	none
Cc1cc2c(cc(C(=O)OCC(=O)NC3CCCCC3)n2C)o1	JMJD2A Tudor 22µM (no result: G9a block, BAZ2B block, Sfp inh)
O=[N+]([O-])c1ccc(N2CCCCC2)s1	G9a block 22.4µM, HP1b chromo inh inconclusive, Sfp inh 50.1µM

Compound activity deposited in PubChem BioAssay by National Center for Advancing Translational Sciences (NCATS).
